Common to all, as to assay: PBM; 200 nM protein, PBS
Conditions in all cases: dsDNA, one strand shown

Experiment [1] addresses HOXA4 (Homo sapiens, UniProt Q00056 201-287, W262R).
Experiment [2] concerns the target HOXC10 (Homo sapiens, UniProt Q9NYD6 254-340).
Experiment [3] addresses ALX4 (Homo sapiens, UniProt Q9H161 200-286).
Experiment [4] addresses ALX4 (Homo sapiens, UniProt Q9H161 200-286, Q225E).
Experiment [5] has as its target HOXA4 (Homo sapiens, UniProt Q00056 201-287, R217L).
The target in experiment [6] is HOXA4 (Homo sapiens, UniProt Q00056 201-287).
The target in experiment [7] is HOXC10 (Homo sapiens, UniProt Q9NYD6 254-340, K271E).
Experiment [8] concerns the target HOXA4 (Homo sapiens, UniProt Q00056 201-287, W262F).
The target in experiment [9] is HOXC9 (Homo sapiens, UniProt P31274 178-260, K195R).
Experiment [10] addresses HOXC9 (Homo sapiens, UniProt P31274 178-260).
Experiment [11] deals with HOXC9 (Homo sapiens, UniProt P31274 178-260, R193K).
Experiment [12] addresses HOXC9 (Homo sapiens, UniProt P31274 178-260, R222W).
Experiment [13] deals with PRRX1 (Homo sapiens, UniProt P54821 80-166, F113S).
Experiment [14] addresses HOXA2 (Homo sapiens, UniProt O43364 129-215, R185T).
Experiment [15] has as its target HOXA2 (Homo sapiens, UniProt O43364 129-215, R185K).
For experiment [16], the target named is HOXA2 (Homo sapiens, UniProt O43364 129-215, Y150S).
Experiment [17] addresses PRRX1 (Homo sapiens, UniProt P54821 80-166).
In experiment [18] the target is HOXA2 (Homo sapiens, UniProt O43364 129-215).
In experiment [19] the target is HOXA7 (Homo sapiens, UniProt P31268 116-202).
For experiment [20], the target named is ALX3 (Homo sapiens, UniProt O95076 139-225, N203Q).
Experiment [21] deals with ALX3 (Homo sapiens, UniProt O95076 139-225).
In experiment [22] the target is PROP1 (Homo sapiens, UniProt O75360 56-141).
The target in experiment [23] is PROP1 (Homo sapiens, UniProt O75360 56-141, R99H).
For experiment [24], the target named is ALX3 (Homo sapiens, UniProt O95076 139-225, L168Q).
Experiment [25] deals with ALX3 (Homo sapiens, UniProt O95076 139-225, L168V).
In experiment [26] the target is PROP1 (Homo sapiens, UniProt O75360 56-141, F88S).
Experiment [27] has as its target HOXA7 (Homo sapiens, UniProt P31268 116-202, W177C).
Experiment [28] addresses ALX3 (Homo sapiens, UniProt O95076 139-225, N203S).

ALX4 (Homo sapiens, UniProt Q9H161 200-286, Q225E), sequence (Q9H161 200-286 Q225E): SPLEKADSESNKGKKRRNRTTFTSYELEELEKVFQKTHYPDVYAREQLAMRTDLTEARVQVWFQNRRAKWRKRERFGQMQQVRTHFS
HOXA4 (Homo sapiens, UniProt Q00056 201-287), sequence (Q00056 201-287): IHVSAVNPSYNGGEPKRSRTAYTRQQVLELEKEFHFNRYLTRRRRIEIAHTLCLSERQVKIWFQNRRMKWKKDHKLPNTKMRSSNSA
HOXC10 (Homo sapiens, UniProt Q9NYD6 254-340), sequence (Q9NYD6 254-340): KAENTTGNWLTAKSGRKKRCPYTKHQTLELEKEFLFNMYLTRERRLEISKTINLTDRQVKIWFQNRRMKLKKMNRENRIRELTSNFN
ALX4 (Homo sapiens, UniProt Q9H161 200-286), sequence (Q9H161 200-286): as the sequence (Q9H161 200-286 Q225E) above, with E26Q counted along it
HOXA4 (Homo sapiens, UniProt Q00056 201-287, W262R), sequence (Q00056 201-287 W262R): as the sequence (Q00056 201-287) above, with W62R counted along it
HOXA4 (Homo sapiens, UniProt Q00056 201-287, W262F), sequence (Q00056 201-287 W262F): as the sequence (Q00056 201-287) above, with W62F counted along it
HOXA4 (Homo sapiens, UniProt Q00056 201-287, R217L), sequence (Q00056 201-287 R217L): as the sequence (Q00056 201-287) above, with R17L counted along it
HOXC10 (Homo sapiens, UniProt Q9NYD6 254-340, K271E), sequence (Q9NYD6 254-340 K271E): as the sequence (Q9NYD6 254-340) above, with K18E counted along it
HOXC9 (Homo sapiens, UniProt P31274 178-260, K195R), sequence (P31274 178-260 K195R): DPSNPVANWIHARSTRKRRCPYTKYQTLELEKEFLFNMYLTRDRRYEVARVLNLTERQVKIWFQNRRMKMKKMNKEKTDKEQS
HOXC9 (Homo sapiens, UniProt P31274 178-260, R222W), sequence (P31274 178-260 R222W): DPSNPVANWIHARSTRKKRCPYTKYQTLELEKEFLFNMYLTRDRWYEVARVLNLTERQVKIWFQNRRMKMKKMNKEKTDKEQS
PRRX1 (Homo sapiens, UniProt P54821 80-166), sequence (P54821 80-166): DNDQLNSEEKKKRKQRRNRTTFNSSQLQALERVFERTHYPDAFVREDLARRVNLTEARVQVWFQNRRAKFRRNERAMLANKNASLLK
HOXC9 (Homo sapiens, UniProt P31274 178-260, R193K), sequence (P31274 178-260 R193K): as the sequence (P31274 178-260 R222W) above, with R16K, W45R counted along it
PRRX1 (Homo sapiens, UniProt P54821 80-166, F113S), sequence (P54821 80-166 F113S): as the sequence (P54821 80-166) above, with F34S counted along it
HOXC9 (Homo sapiens, UniProt P31274 178-260), sequence (P31274 178-260): as the sequence (P31274 178-260 R222W) above, with W45R counted along it
HOXA2 (Homo sapiens, UniProt O43364 129-215), sequence (O43364 129-215): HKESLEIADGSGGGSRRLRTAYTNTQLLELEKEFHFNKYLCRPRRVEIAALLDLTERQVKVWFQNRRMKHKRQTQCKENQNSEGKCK
PROP1 (Homo sapiens, UniProt O75360 56-141), sequence (O75360 56-141): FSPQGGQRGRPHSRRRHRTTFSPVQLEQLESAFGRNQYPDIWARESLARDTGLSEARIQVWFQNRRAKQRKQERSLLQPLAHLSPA
ALX3 (Homo sapiens, UniProt O95076 139-225), sequence (O95076 139-225): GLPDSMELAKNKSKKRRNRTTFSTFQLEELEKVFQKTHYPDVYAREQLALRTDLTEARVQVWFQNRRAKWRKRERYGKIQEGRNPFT
HOXA7 (Homo sapiens, UniProt P31268 116-202, W177C), sequence (P31268 116-202 W177C): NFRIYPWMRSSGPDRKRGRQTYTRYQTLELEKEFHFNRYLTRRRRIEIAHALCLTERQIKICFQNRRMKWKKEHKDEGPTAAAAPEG
HOXA2 (Homo sapiens, UniProt O43364 129-215, R185T), sequence (O43364 129-215 R185T): as the sequence (O43364 129-215) above, with R57T counted along it
PROP1 (Homo sapiens, UniProt O75360 56-141, F88S), sequence (O75360 56-141 F88S): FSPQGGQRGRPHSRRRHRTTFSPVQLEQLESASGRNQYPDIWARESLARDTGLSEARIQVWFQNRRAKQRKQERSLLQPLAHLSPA
HOXA2 (Homo sapiens, UniProt O43364 129-215, R185K), sequence (O43364 129-215 R185K): as the sequence (O43364 129-215) above, with R57K counted along it
ALX3 (Homo sapiens, UniProt O95076 139-225, L168V), sequence (O95076 139-225 L168V): as the sequence (O95076 139-225) above, with L30V counted along it
ALX3 (Homo sapiens, UniProt O95076 139-225, N203Q), sequence (O95076 139-225 N203Q): as the sequence (O95076 139-225) above, with N65Q counted along it
HOXA7 (Homo sapiens, UniProt P31268 116-202), sequence (P31268 116-202): as the sequence (P31268 116-202 W177C) above, with C62W counted along it
PROP1 (Homo sapiens, UniProt O75360 56-141, R99H), sequence (O75360 56-141 R99H): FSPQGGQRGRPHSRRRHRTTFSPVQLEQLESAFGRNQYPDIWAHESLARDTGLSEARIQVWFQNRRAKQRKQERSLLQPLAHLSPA
ALX3 (Homo sapiens, UniProt O95076 139-225, L168Q), sequence (O95076 139-225 L168Q): as the sequence (O95076 139-225) above, with L30Q counted along it
HOXA2 (Homo sapiens, UniProt O43364 129-215, Y150S), sequence (O43364 129-215 Y150S): as the sequence (O43364 129-215) above, with Y22S counted along it
ALX3 (Homo sapiens, UniProt O95076 139-225, N203S), sequence (O95076 139-225 N203S): as the sequence (O95076 139-225) above, with N65S counted along it

As to CCCGAAGG, the binding signal with HOXA4 [1] was 9.83 upbm affinity estimate (log intensity, higher = more binding, comparable within an allelic series); in the experiment with HOXC10 [2] it was 9.96 upbm affinity estimate (log intensity, higher = more binding, comparable within an allelic series); with ALX4 [3], 7.8 upbm affinity estimate (log intensity, higher = more binding, comparable within an allelic series); with ALX4 [4], 8.2 upbm affinity estimate (log intensity, higher = more binding, comparable within an allelic series); with HOXA4 [5], 9.81 upbm affinity estimate (log intensity, higher = more binding, comparable within an allelic series); with HOXA4 [6], 9.76 upbm affinity estimate (log intensity, higher = more binding, comparable within an allelic series). The binding signal is 9.97 upbm affinity estimate (log intensity, higher = more binding, comparable within an allelic series) with HOXC10 [7] and 9.93 upbm affinity estimate (log intensity, higher = more binding, comparable within an allelic series) in the experiment with HOXA4 [8].
With CCCTCTCG, the binding signal was 9.84 upbm affinity estimate (log intensity, higher = more binding, comparable within an allelic series) in the experiment with HOXA4 [1]; 10.1 upbm affinity estimate (log intensity, higher = more binding, comparable within an allelic series) with HOXC10 [2]; 9.86 upbm affinity estimate (log intensity, higher = more binding, comparable within an allelic series) with HOXA4 [5]; 9.81 upbm affinity estimate (log intensity, higher = more binding, comparable within an allelic series) with HOXA4 [6]; 10.1 upbm affinity estimate (log intensity, higher = more binding, comparable within an allelic series) with HOXC10 [7]; 9.89 upbm affinity estimate (log intensity, higher = more binding, comparable within an allelic series) with HOXA4 [8].
AGCCCGAG: the binding signal in the experiment with HOXA4 [1] is 9.9 upbm affinity estimate (log intensity, higher = more binding, comparable within an allelic series); with HOXC9 [9], 9.64 upbm affinity estimate (log intensity, higher = more binding, comparable within an allelic series); with HOXA4 [5], 9.88 upbm affinity estimate (log intensity, higher = more binding, comparable within an allelic series); with HOXC9 [10], 9.62 upbm affinity estimate (log intensity, higher = more binding, comparable within an allelic series); with HOXC9 [11], 9.59 upbm affinity estimate (log intensity, higher = more binding, comparable within an allelic series); with HOXA4 [6] it was 9.65 upbm affinity estimate (log intensity, higher = more binding, comparable within an allelic series). Also, the binding signal is 9.78 upbm affinity estimate (log intensity, higher = more binding, comparable within an allelic series) in the experiment with HOXC9 [12] and 9.85 upbm affinity estimate (log intensity, higher = more binding, comparable within an allelic series) in the experiment with HOXA4 [8].
Turning to GCGGACCC, the binding signal with HOXA4 [1] is 9.75 upbm affinity estimate (log intensity, higher = more binding, comparable within an allelic series); in the experiment with ALX4 [3] it was 8.35 upbm affinity estimate (log intensity, higher = more binding, comparable within an allelic series); with ALX4 [4], 8.27 upbm affinity estimate (log intensity, higher = more binding, comparable within an allelic series); with HOXA4 [5], 9.74 upbm affinity estimate (log intensity, higher = more binding, comparable within an allelic series); in the experiment with HOXA4 [6], 9.79 upbm affinity estimate (log intensity, higher = more binding, comparable within an allelic series); with HOXA4 [8] it was 9.89 upbm affinity estimate (log intensity, higher = more binding, comparable within an allelic series).
Take CCGAAGGC: the binding signal with HOXA4 [1] was 9.78 upbm affinity estimate (log intensity, higher = more binding, comparable within an allelic series); with ALX4 [3] it was 8.05 upbm affinity estimate (log intensity, higher = more binding, comparable within an allelic series); with ALX4 [4] it was 8.35 upbm affinity estimate (log intensity, higher = more binding, comparable within an allelic series); with HOXA4 [5] it was 9.88 upbm affinity estimate (log intensity, higher = more binding, comparable within an allelic series); in the experiment with HOXA4 [6], 9.96 upbm affinity estimate (log intensity, higher = more binding, comparable within an allelic series); with HOXA4 [8], 9.89 upbm affinity estimate (log intensity, higher = more binding, comparable within an allelic series).
CAGGCTTC: the binding signal in the experiment with HOXA4 [1] is 9.89 upbm affinity estimate (log intensity, higher = more binding, comparable within an allelic series); in the experiment with HOXC9 [9], 9.38 upbm affinity estimate (log intensity, higher = more binding, comparable within an allelic series); in the experiment with HOXC10 [2] it was 9.9 upbm affinity estimate (log intensity, higher = more binding, comparable within an allelic series); with PRRX1 [13] it was 9.37 upbm affinity estimate (log intensity, higher = more binding, comparable within an allelic series); with HOXA2 [14], 7.14 upbm affinity estimate (log intensity, higher = more binding, comparable within an allelic series); with HOXA4 [5], 9.71 upbm affinity estimate (log intensity, higher = more binding, comparable within an allelic series). Further, the binding signal in the experiment with HOXC9 [10] was 9.43 upbm affinity estimate (log intensity, higher = more binding, comparable within an allelic series); in the experiment with HOXC9 [11] it was 9.37 upbm affinity estimate (log intensity, higher = more binding, comparable within an allelic series); with HOXA2 [15], 10.5 upbm affinity estimate (log intensity, higher = more binding, comparable within an allelic series); in the experiment with HOXA4 [6], 9.69 upbm affinity estimate (log intensity, higher = more binding, comparable within an allelic series); with HOXC10 [7] it was 9.96 upbm affinity estimate (log intensity, higher = more binding, comparable within an allelic series); with HOXC9 [12], 9.74 upbm affinity estimate (log intensity, higher = more binding, comparable within an allelic series). In addition, the binding signal with HOXA2 [16] was 10.4 upbm affinity estimate (log intensity, higher = more binding, comparable within an allelic series); with HOXA4 [8], 9.89 upbm affinity estimate (log intensity, higher = more binding, comparable within an allelic series); in the experiment with PRRX1 [17], 9.5 upbm affinity estimate (log intensity, higher = more binding, comparable within an allelic series); with HOXA2 [18], 7.25 upbm affinity estimate (log intensity, higher = more binding, comparable within an allelic series).
As to GAGGTTGC, the binding signal with HOXA4 [1] is 9.8 upbm affinity estimate (log intensity, higher = more binding, comparable within an allelic series); with HOXC10 [2], 9.94 upbm affinity estimate (log intensity, higher = more binding, comparable within an allelic series); with PRRX1 [13], 9.19 upbm affinity estimate (log intensity, higher = more binding, comparable within an allelic series); with HOXA4 [5], 9.7 upbm affinity estimate (log intensity, higher = more binding, comparable within an allelic series); in the experiment with HOXA4 [6] it was 9.69 upbm affinity estimate (log intensity, higher = more binding, comparable within an allelic series); with HOXC10 [7] it was 9.96 upbm affinity estimate (log intensity, higher = more binding, comparable within an allelic series). Further, the binding signal with HOXA4 [8] was 9.89 upbm affinity estimate (log intensity, higher = more binding, comparable within an allelic series); with PRRX1 [17], 8.94 upbm affinity estimate (log intensity, higher = more binding, comparable within an allelic series).
Regarding CCCCCTTC, the binding signal in the experiment with HOXA4 [1] was 9.36 upbm affinity estimate (log intensity, higher = more binding, comparable within an allelic series); with HOXA7 [19], 7.86 upbm affinity estimate (log intensity, higher = more binding, comparable within an allelic series); with HOXC10 [2], 9.64 upbm affinity estimate (log intensity, higher = more binding, comparable within an allelic series); with HOXA4 [5], 9.27 upbm affinity estimate (log intensity, higher = more binding, comparable within an allelic series); with ALX3 [20] it was 7.42 upbm affinity estimate (log intensity, higher = more binding, comparable within an allelic series); in the experiment with HOXA4 [6] it was 9.19 upbm affinity estimate (log intensity, higher = more binding, comparable within an allelic series). Further, the binding signal is 9.78 upbm affinity estimate (log intensity, higher = more binding, comparable within an allelic series) in the experiment with HOXC10 [7]; 7.43 upbm affinity estimate (log intensity, higher = more binding, comparable within an allelic series) with ALX3 [21]; 6.16 upbm affinity estimate (log intensity, higher = more binding, comparable within an allelic series) with PROP1 [22]; 5.96 upbm affinity estimate (log intensity, higher = more binding, comparable within an allelic series) with PROP1 [23]; 7.31 upbm affinity estimate (log intensity, higher = more binding, comparable within an allelic series) in the experiment with ALX3 [24]; 7.27 upbm affinity estimate (log intensity, higher = more binding, comparable within an allelic series) in the experiment with ALX3 [25]. For the same sequence, the binding signal is 5.76 upbm affinity estimate (log intensity, higher = more binding, comparable within an allelic series) with PROP1 [26]; 8.09 upbm affinity estimate (log intensity, higher = more binding, comparable within an allelic series) with HOXA7 [27]; 9.31 upbm affinity estimate (log intensity, higher = more binding, comparable within an allelic series) with HOXA4 [8]; 7.33 upbm affinity estimate (log intensity, higher = more binding, comparable within an allelic series) with ALX3 [28].

The record behind these values is PMC11006913.
